Experimental data reported in ChEMBL document CHEMBL3988442, “University of Dundee, Small-Polar-MMV Screening Library” (2021).
For part of these data: Entries with a potency or affinity are not part of this list.

How the values were obtained:
Parameters in all cases: scale not given: direction of the effect not stated beside the values
[1] = molecular target: Protein translocase subunit SecA (Escherichia coli (strain K12)) (UniProt P10408); test: Assay to Identify E. coli SecA ATPase Inhibitors; format: functional; conditions: 30 µM
Sequence of Protein translocase subunit SecA (Escherichia coli (strain K12)) (P10408 whole entry): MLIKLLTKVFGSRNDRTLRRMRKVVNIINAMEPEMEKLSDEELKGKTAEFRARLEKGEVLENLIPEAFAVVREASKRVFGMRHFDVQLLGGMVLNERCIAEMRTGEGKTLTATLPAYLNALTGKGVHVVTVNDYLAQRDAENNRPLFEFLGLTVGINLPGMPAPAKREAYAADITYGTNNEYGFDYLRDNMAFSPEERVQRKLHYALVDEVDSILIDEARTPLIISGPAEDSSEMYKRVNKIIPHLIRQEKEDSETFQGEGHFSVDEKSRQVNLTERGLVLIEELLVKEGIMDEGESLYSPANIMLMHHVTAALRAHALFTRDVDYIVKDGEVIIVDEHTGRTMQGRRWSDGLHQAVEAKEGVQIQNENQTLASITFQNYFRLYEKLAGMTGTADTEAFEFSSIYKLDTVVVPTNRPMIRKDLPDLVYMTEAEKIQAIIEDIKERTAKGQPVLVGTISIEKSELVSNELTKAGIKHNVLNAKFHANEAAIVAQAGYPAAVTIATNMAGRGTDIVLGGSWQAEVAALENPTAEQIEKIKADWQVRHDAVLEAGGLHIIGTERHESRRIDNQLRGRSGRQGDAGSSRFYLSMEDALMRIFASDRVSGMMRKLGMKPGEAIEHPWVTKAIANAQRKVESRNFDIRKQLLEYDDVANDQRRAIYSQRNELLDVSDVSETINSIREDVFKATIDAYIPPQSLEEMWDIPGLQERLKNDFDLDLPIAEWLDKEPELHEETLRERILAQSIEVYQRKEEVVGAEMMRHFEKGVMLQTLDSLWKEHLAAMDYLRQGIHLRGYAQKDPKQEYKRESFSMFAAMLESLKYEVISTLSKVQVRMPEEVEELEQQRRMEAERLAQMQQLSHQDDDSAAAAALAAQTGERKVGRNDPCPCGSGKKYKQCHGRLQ

[2] = molecular target: T1, Ubiquitin-activating enzyme e1, putative (Leishmania donovani (strain BPK282A1)) (UniProt E9BSI1); test: Leishmania donovani Ubiquitin Activating Enzyme (LdE1); format: functional; conditions: 30 µM
T1 sequence (whole entry): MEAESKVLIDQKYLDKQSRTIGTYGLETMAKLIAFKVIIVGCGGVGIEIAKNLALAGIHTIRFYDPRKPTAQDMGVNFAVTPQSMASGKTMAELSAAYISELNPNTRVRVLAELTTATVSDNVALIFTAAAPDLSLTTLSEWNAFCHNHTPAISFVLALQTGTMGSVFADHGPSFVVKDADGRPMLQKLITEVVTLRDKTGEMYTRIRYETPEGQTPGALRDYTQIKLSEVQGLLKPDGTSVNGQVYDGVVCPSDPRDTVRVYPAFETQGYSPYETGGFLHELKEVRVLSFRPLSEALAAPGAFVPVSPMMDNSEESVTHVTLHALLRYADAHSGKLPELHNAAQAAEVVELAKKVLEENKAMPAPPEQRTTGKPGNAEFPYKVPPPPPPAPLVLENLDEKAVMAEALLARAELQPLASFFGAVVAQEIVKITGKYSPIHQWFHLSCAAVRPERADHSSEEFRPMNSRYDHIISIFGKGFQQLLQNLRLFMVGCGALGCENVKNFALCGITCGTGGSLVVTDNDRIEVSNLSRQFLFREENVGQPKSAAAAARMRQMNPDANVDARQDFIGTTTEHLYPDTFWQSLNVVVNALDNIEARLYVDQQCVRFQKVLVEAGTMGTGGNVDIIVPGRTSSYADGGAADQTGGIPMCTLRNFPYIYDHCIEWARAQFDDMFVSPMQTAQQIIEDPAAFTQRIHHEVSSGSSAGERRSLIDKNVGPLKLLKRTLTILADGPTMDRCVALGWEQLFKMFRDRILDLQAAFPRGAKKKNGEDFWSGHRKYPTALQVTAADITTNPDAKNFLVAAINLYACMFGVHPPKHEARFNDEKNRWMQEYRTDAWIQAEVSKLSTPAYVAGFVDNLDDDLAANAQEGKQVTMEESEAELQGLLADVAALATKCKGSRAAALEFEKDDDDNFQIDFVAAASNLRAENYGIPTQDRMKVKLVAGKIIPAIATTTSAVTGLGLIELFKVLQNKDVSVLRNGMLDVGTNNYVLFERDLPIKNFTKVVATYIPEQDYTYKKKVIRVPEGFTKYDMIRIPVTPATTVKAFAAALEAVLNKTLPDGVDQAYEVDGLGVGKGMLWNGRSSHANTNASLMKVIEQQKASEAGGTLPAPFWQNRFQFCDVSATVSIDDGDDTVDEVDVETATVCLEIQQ

[3] = molecular target: Sialic acid-binding Ig-like lectin 9 (Homo sapiens) (UniProt Q9Y336); test: Hs-Siglec9 ALPHAscreen SOP 20170721; conditions: 10 µM
Sequence of Sialic acid-binding Ig-like lectin 9 (Homo sapiens) (Q9Y336 whole entry): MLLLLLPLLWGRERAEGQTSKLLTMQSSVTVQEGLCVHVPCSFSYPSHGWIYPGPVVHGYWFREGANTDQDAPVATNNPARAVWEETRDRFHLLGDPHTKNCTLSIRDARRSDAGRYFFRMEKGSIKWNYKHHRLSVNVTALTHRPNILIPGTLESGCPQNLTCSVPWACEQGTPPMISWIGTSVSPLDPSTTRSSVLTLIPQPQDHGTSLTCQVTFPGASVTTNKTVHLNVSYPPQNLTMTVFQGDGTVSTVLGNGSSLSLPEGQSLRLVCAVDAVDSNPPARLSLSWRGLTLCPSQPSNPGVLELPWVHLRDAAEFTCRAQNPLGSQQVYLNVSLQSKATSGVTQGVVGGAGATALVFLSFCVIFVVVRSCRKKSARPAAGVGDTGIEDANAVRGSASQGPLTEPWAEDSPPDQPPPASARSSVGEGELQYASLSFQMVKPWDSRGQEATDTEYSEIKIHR

Trypanosoma cruzi = test: Trypanosoma cruzi phosphomannomutase and mannose-1-phosphate guanylyltransferase assay; format: functional; conditions: 10 µM
[4] = molecular target: T2, Arginase-2, mitochondrial (Homo sapiens) (UniProt P78540); test: in vitro enzyme assay to detect the production of urea directly proportional to the activity of Arginase II; format: functional; conditions: 33.3 µM; also: in the data most compounds retested in dose-response had high values
T2 sequence (whole entry): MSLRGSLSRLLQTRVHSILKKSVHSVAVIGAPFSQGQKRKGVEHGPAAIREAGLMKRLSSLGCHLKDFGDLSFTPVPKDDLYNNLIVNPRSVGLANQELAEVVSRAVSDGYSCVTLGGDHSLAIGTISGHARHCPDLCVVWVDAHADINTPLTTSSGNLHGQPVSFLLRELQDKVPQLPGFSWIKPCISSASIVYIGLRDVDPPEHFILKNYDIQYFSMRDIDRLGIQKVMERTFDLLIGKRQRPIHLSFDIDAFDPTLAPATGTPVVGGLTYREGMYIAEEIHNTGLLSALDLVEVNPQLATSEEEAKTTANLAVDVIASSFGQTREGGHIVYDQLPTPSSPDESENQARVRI

[5] = molecular target: T3, Proteasome subunit beta (Trypanosoma cruzi) (UniProt O96673); test: Trypanosoma cruzi proteasome chymotrypsin-like activity (TcProtChymo) assay.; also: in the data most compounds retested in dose-response had high values; format: functional; conditions: 9.37 µM
T3 sequence (whole entry): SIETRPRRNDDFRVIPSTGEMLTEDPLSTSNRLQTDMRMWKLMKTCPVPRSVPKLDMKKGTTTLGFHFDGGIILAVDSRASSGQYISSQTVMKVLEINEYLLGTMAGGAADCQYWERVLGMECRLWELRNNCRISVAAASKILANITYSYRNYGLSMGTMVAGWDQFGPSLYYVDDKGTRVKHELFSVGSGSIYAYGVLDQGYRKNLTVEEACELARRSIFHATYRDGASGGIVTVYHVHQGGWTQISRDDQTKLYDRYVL

Homo sapiens = organism: Homo sapiens; test: To identify inhibition of the IFN signalling (Jak-Stat) pathway via expression of an eGFP reporter gene under the control of an IFN-stimulated response element (ISRE) containing MxA promoter.; format: functional; conditions: 30 µM
[6] = molecular target: T4, Tyrosyl-tRNA synthetase, putative (Trypanosoma cruzi (strain CL Brener)) (UniProt Q4DSP6); test: Trypanosoma cruzi tyrosyl tRNA synthetase (TcYRS) _High Tyrosine SOP; format: functional; conditions: 30 µM; also: in the data most compounds retested in dose-response had high values
T4 sequence (whole entry): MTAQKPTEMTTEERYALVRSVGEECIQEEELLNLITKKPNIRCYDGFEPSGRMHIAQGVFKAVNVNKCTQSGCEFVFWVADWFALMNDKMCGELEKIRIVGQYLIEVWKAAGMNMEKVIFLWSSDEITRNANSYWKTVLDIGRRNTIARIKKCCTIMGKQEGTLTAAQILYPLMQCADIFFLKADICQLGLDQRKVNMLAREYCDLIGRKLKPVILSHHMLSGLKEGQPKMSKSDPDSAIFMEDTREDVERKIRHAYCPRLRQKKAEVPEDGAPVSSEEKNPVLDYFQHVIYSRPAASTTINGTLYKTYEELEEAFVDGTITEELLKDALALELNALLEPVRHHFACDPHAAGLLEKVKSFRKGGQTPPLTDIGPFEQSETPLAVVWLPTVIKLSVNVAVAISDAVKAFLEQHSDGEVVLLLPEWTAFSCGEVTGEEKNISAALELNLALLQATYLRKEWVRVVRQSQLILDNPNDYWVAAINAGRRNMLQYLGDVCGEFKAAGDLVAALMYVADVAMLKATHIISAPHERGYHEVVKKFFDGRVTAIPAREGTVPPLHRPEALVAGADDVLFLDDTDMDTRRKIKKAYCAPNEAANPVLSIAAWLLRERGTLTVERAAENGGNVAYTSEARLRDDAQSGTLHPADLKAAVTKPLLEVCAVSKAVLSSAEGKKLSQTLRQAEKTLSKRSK

[7] = molecular target: T4, Tyrosyl-tRNA synthetase, putative (Trypanosoma cruzi (strain CL Brener)); test: Trypanosoma cruzi tyrosyl tRNA synthetase (TcYRS) SOP; format: functional; conditions: 30 µM
[8] = molecular target: Chromo domain-containing protein 1 (Saccharomyces cerevisiae (strain ATCC 204508 / S288c) (Baker's yeast)) (UniProt P32657); test: ScCHD-1 Enzyme Inhibition Assay; format: functional; conditions: 30 µM; also: in the data most compounds retested in dose-response had high values
Sequence of Chromo domain-containing protein 1 (Saccharomyces cerevisiae (strain ATCC 204508 / S288c) (Baker's yeast)) (P32657 whole entry, the tested form may be a part): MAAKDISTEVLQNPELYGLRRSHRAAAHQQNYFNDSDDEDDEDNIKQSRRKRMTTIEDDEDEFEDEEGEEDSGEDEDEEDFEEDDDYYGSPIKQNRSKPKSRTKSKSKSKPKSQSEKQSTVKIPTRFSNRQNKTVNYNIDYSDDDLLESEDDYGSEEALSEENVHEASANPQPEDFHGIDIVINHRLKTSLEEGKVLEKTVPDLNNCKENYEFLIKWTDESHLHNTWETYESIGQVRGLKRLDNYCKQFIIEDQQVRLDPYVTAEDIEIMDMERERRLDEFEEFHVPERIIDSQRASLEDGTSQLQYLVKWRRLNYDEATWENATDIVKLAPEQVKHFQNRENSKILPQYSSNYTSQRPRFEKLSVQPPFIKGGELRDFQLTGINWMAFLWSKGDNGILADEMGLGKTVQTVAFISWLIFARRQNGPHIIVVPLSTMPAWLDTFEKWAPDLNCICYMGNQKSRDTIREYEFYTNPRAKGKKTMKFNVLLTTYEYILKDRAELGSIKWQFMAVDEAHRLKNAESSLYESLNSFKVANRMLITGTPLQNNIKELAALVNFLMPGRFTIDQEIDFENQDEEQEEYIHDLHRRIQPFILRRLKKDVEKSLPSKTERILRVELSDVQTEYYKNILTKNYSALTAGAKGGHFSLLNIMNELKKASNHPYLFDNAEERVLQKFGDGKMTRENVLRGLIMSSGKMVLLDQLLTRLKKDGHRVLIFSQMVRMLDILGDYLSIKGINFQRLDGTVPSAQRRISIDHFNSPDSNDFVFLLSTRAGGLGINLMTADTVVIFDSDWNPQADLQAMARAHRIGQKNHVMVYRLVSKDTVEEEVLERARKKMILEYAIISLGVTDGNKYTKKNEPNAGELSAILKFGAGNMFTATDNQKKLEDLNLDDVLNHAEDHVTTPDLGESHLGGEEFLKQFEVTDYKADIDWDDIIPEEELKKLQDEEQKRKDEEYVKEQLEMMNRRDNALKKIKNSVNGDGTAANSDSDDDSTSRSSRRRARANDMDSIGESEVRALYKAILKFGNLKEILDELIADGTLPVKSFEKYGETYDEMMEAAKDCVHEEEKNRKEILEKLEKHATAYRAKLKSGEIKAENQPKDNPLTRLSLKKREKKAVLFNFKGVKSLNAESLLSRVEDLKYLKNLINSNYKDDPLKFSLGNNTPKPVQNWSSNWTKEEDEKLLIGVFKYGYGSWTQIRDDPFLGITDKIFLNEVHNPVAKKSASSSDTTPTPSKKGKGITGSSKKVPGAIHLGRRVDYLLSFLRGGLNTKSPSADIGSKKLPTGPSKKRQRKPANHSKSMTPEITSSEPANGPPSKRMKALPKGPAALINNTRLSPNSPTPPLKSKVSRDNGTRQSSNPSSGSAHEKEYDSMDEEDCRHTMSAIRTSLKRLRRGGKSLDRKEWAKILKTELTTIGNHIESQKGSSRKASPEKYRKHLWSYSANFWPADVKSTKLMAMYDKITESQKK

Row | SMILES | Percent Effect [1] [%] | Percent Effect [2] [%] | Percent Effect [3] [%] | Percent Effect (Trypanosoma cruzi) [%] | Percent Effect [4] [%] | Percent Effect [5] [%] | Percent Effect (Homo sapiens) [%] | Percent Effect [6] [%] | Percent Effect [7] [%] | Percent Effect [8] [%]
1 | O=C(C1CCCCC1)N1CCC2(CCCN2CC2CC2)CC1 | -2.94 | 11.7 | -2.33 | -3.56 | 1.37 | 3.18 | 13.7 | 2.9 | 2.5 | -6.38
2 | O=C(NCC1CCOC1)c1ccc(OCC(F)(F)F)nc1 (stereo not given) | -1.32 | 12.8 | 9.89 | -4.98 | 2.46 | 6.91 | 25.9 | 3.35 | 10.8 | -2.44
3 | Cc1nc(C)c(C(=O)NCCNc2ncccc2C#N)s1 | -0.152 | 31.2 | 1.1 | 5.41 | -5.94 | 18.4 | 7.44 | 6.86 | 28.2 | -11.7
4 | CN(C)CC(=O)N1CCC2(CCN(Cc3ccccn3)C2=O)C1 (stereo not given) | -3.33 | -1.3 | -3.23 | -2.63 | -4.45 | 12.6 | -1.64 | 1.58 | 7.69 | -2.1
5 | O=C(NCC1CC1)C1CCC2(CCN(C(=O)c3ccccn3)CC2)O1 (stereo not given) | -3.07 | 1.3 | -0.0517 | -2.44 | 2.74 | -2.66 | 9.93 | -4.83 | -10 | -4.71
6 | COCCN(C)C[C@@H]1CCC[C@@H]2CN(c3cc(OC)ncn3)C[C@@H]21 | -6.04 | 3.9 | -3.68 | -1.27 | -5.26 | 13.9 | 11.6 | 7.89 | 7.69 | 0.558
7 | COc1ccc(-n2ncc(C(=O)NCC3COC(C)(C)O3)c2N)cc1 (stereo not given) | 97.8 | 14.7 | -6.21 | -0.592 | 1.33 | 14.8 | 15.7 | 1.06 | 5 | -19.9
8 | Fc1ccc(-c2n[nH]cc2-c2ccnc(NCCN3CCCC3)n2)cc1 | -1.15 | 8 | -4.6 | -8.23 | -7.98 | 15.3 | 5.44 | -5.79 | 0 | -21.2
9 | Cc1noc(C)c1C(=O)NCc1ccc(N2CCOC(C)C2)nc1 (stereo not given) | -2.58 | 21.3 | -1.63 | -0.402 | -0.887 | 12.5 | 9.59 | 2.63 | 15.4 | -13.6
10 | Cc1ccc(C(=O)N2CCC3(CC2)COC(COc2ccccn2)C3)o1 (stereo not given) | -7 | 19.5 | 6.32 | 2.24 | -2.83 | 7.33 | -10.8 | 5.79 | 12.8 | 18.6
11 | Cn1cnnc1C1CCCN(C(=O)c2cc(Cl)c3c(c2)OCO3)C1 (stereo not given) | -2.96 | 5.33 | 2.45 | -5.02 | 2.22 | 8.57 | 4.91 | 0.526 | 10.3 | -5.32
12 | CNc1cccc(C2CCCN(C(C)=O)C2)n1 (stereo not given) | 1.36 | 6.67 | -7.25 | -6.71 | 3.98 | 14.1 | 17.4 | 1.06 | 5 | -14.4
13 | CCN(CC)C1CCN(C(=O)NCc2nncn2CC)CC1 | -3.6 | 13.3 | -2.94 | 3.41 | 3.55 | 12 | 21.2 | 0.526 | 7.69 | -11.2
14 | CCc1noc(C(C)N2CCOCC2)n1 (stereo not given) | -7.21 | 10.7 | 7.7 | 0.602 | 0.887 | 5.85 | 5.17 | 6.84 | 5.13 | -8.94
15 | Cn1cc(NC(=O)N2CCC(NS(C)(=O)=O)CC2)ccc1=O | 1.1 | 48.7 | 0.0157 | -2.54 | 13.9 | 1.11 | 18.1 | -9.09 | -13.2 | -0.842
16 | O=C(NCc1cc[nH]n1)NCC(c1ccc(F)cc1)N1CCOCC1 (stereo not given) | -1.44 | 23.1 | -10.9 | 4.79 | 2.87 | 7.93 | 8.57 | 4.31 | 20.5 | -7.47
17 | CCOc1c(Cl)cccc1NCc1cc(C)on1 | -0.827 | 12.8 | -8.13 | -1.6 | 2.05 | 15.1 | 25.9 | 8.13 | 22.9 | -1.3
18 | CCc1nc(CN2CCCN(C(=O)CCSC)CC2)cs1 | -1.79 | 12.8 | -12.3 | -7.98 | 6.15 | 9.81 | 22.8 | 0.478 | 18.1 | -4.21
19 | Cc1nc(C2CCCN(C(=O)CO)C2)cc(N2CCOCC2)n1 (stereo not given) | -7.77 | 0 | 22.8 | 9.02 | -2.45 | 13.7 | 6.91 | 3.72 | 14.6 | -5.28
20 | CN(C)S(=O)(=O)N1CCN(c2ccnc(N3CCCC3)n2)CC1 | -3.6 | -2.7 | -0.53 | 3.01 | -1.75 | 8.39 | -13.3 | 3.72 | 4.88 | -0.866
21 | CCc1nc(CN2CCCN(C(=O)c3c(C)noc3C)CC2)cs1 | -2.47 | 10.3 | -1.6 | 0.0939 | 2.87 | 8.11 | 13.8 | 3.35 | 8.43 | -3.62
22 | CN(Cc1ccc(F)cc1)[C@@H]1CN(C(=O)c2cccs2)C[C@H]1O | -4.06 | 17.3 | -0.715 | 1.97 | -3.1 | 17.6 | 10.6 | 5.29 | 20 | -21.9
23 | Cc1ccc(C(=O)N2CCCS2(=O)=O)cc1Cl | -1.08 | 5.33 | -1.7 | -4.62 | 3.1 | 3.99 | -6.01 | 0.526 | 0 | -6.7
24 | Cc1occc1C(=O)N1CCC2(CCC(C(=O)NCC3CC3)O2)CC1 (stereo not given) | -0.841 | 19.5 | 1.13 | -0.75 | 1.83 | 13 | 6.84 | 11.6 | 20 | -4.43
